# Hits are enriched below; roughly 6.2% of the tested compounds scored in any of these assays.
# HT1080-NT tox = qHTS for induction of synthetic lethality in tumor cells producing 2HG: qHTS for the HT-1080-NT fibrosarcoma cell line; HT-1080-NT fibrosarcoma viability, CellTiter-Glo ATP luminescence, 48 h; Potency, µM (highest dose often 46.1 µM), for the others: at the top dose activity, negative = less viability, hits mostly cytotoxic; hit rate 1.6% among 360,000;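 note: NT is the 2HG producing partner of a matched IDH1 knockdown line; 0% = DMSO-treated cells and -100% = media-only wells without cells; nearly all actives have a fitted effect of over 55% in size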
#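 Compounds were tested in concentration-response format on HT-1080-NT cells for 48 hours at 37 degrees C. Cell viability came from CellTiter-Glo luminescence; curves were classified by r2, response magnitude and activity.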
# KB-V1 MDR tox = qHTS assay for MDR1-selective chemotherapeutics: Primary screen using the drug-selected MDR subline cells KB-V1. KB-V1 MDR cells viability, CellTiter-Glo, 72 h. Potency, µM (series often up to 46.1 µM), actives largely listed as cytotoxic. hit rate 3.4% among 400,000. AID 1347076, 2019; note: % is set by controls: 0 for no effect and ±100 for the full control effect; nearly all actives have a fitted effect of over 60% in size
#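 Potencies derive from concentration-effect curves fitted to normalized luminescence (CellTiter-Glo) of KB-V1 cells treated for 72 h at 37 degrees C in phenol-red-free DMEM containing 10% FBS.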
# S2 tox = Viability Counterscreen for Primary qHTS for Inhibitors of ATXN expression; S2 cells (HEK-293 line with an ATXN2-luciferase reporter) viability, CellTiter-Fluor protease fluorescence, 24 h; hit rate 0.49% among 400,000; Potency, µM (doses to about 56.7 µM), usual class: cytotoxic; note: nearly all actives have a fitted effect of over 40% in size
# KB-3-1 cytotox = qHTS assay for MDR1-selective chemotherapeutics: Primary screen using the parental adenocarcinoma cell KB-3-1; KB-3-1 viability, CellTiter-Glo ATP luminescence, 72 h; Potency, µM (doses to about 46.1 µM), actives largely listed as cytotoxic; hit rate 1.4% among 400,000; AID 1347075, 2019; note: % is set by controls: 0 for no effect and ±100 for the full control effect; nearly all actives have a fitted effect of over 60% in size
#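 Viability of parental KB-3-1 cells, measured by CellTiter-Glo luminescence, followed a 72 h incubation at 37 °C with pinned compounds in phenol-red-free DMEM containing 10% FBS.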
# HT1080 IDH1KD tx = qHTS for induction of synthetic lethality in tumor cells producing 2HG: qHTS for the HT-1080-IDH1KD cell line; Potency, µM (highest dose often 46.1 µM), without a hit: at the highest dose activity, negative = toxicity, hits mostly cytotoxic; HT-1080 IDH1 knockdown viability, ATP luminescence, 48 h; AID 686971, 2013; hit rate 2% among 360,000;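 note: 0% = DMSO wells and -100% = cell-free medium wells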
#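 Viability of IDH1-knockdown HT-1080 fibrosarcoma cells was assessed by CellTiter-Glo after 48 h at 37 °C with titrated compound; concentration-effect curves were classified by fit quality and response size.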
# ATXN2 expr inh = Primary qHTS for Inhibitors of ATXN expression; HEK-293 ATXN2-luciferase reporter, luminescence, 24 h; Potency, µM (series often up to 57 µM), for the others: top-dose activity change, negative = inhibition, hits mostly inhibitors; hit rate 0.72% among 360,000; note: % is set by controls: 0 for no effect and ±100 for the full control effect; nearly all actives have a fitted effect of over 55% in size
#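 qHTS (up to 57 uM final) was run with 24 h compound exposure of reporter cells at 37 °C. Each well was multiplexed: SteadyGlo luminescence measured ATXN2-luciferase expression after a fluorogenic Gly-Phe-AFC viability readout (25 uM final).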
# * marks the source's active call; other numbers are inactive results; i = inactive; u = inconclusive; x = not tested or not shown; ! = a repeat was not active; [ ] = remark or other dose. Calls come from the whole dose curve; as a rule, active = well fitted curve in the direction sought with a large enough effect; inconclusive = small, poorly fitted or top-dose-only effect, or another doubt; inactive = no such curve, though single readings can be large; an effect the other way counts as inactive or inconclusive. Potency is the fitted concentration of half-maximal effect.
SMILES,HT1080-NT tox,KB-V1 MDR tox,S2 tox,KB-3-1 cytotox,HT1080 IDH1KD tx,ATXN2 expr inh
CCCCOc1ccc(S(=O)(=O)NCc2csc(C)n2)cc1,u,u,i,18µM*,-22%[9.24 µM],-21%
Cc1nn2c(NCCCn3ccnc3)cc(C(C)C)nc2c1-c1ccccc1,15µM*,u,i,i,u,-36%
CC(C)(C)NC(=O)Nc1nnc(-c2ccncc2)s1,x,i,x,u,x,x
Nc1nc2ccccc2cc1C(=O)NCc1ccc(Cl)cc1Cl,u,i,u,u,-26%,u
C#C[C@]1(O)CC[C@H]2[C@@H]3CCC4=CC(=O)CC[C@@H]4[C@H]3CC[C@@]21C,0%,2.3µM*,i,u,-12%,3%
Cc1ccc(S(=O)(=O)c2nc(S(=O)(=O)c3ccc(C)cc3)c(NCCCOC(C)C)s2)cc1,x,u,i,i,x,14%
CC(C)Cc1ccc(C(C)C(=O)Nc2ccc(O)cc2)cc1 (stereo not drawn),-17%,u,u,i,-10%,x
C[C@@H]1CN([C@@H](C)CO)C(=O)c2cc(NC(=O)C3CCCCC3)ccc2O[C@@H](C)CCCCO[C@@H]1CN(C)Cc1ccncc1,12%,i,i,i,5%,1%
COc1cc(-c2nc3ccc(C)cn3c2Nc2ccc(Cl)cc2)ccc1O,x,i,16µM*,i,x,u
O=C(c1ccccc1F)N1CCCC(c2ccccc2)C1 (stereo not drawn),15%,23µM*,i,i,11%,-14%
Cc1nc2ccccc2nc1CN1CCOc2ccc(CN3CCc4sccc4C3)cc2C1,x,x,i,x,x,x
O=c1[nH]cnc2c1sc1nc(C(F)F)cc(-c3ccccc3)c12,-9%,12µM*,i,u,-5%,9%
CC(C)N(CCCNC(=O)Nc1ccc(C(C)(C)C)cc1)C[C@H]1O[C@@H](n2cc(Br)c3c(N)ncnc32)[C@H](O)[C@H]1O,x,x,x,x,x,22µM*
O=C(NCCc1ccccc1)c1cccc([N+](=O)[O-])c1,10%,18µM*,i,i,9%,17%
Cc1ccc(S(=O)(=O)c2c(C)nn(-c3ccccc3)c2OC(=O)c2ccccc2F)cc1,x,i,u,i,x,-18%
CC1=Nc2cc(C(=O)NCCc3ccc(Cl)cc3)ccc2Sc2c(C)ccc(C)c21,x,1.6µM*,u,2.6µM*,x,11%
O=C1c2ccccc2C(=O)c2[nH]cnc21,u,i,u,i,-26%,x
CC[C@@H]1CCC[C@@H](O)[C@@H](C)C(=O)O[C@H](C)[C@@H](C)C/C=C(C)/C(OC)=C\C(=O)N(C)C([C@@H](C)CC)C(=O)N(C)[C@@H](C(C)C)C(=O)N(C)[C@@H](COC)C(=O)N2CCC[C@H]2C(=O)N(C)[C@@H](C(C)C)C(=O)N2CCC[C@H]2C(=O)O1 (stereo partly drawn),u,1.8µM*,u,u,u,u
O=C(NCCOc1ccccc1)c1cc([N+](=O)[O-])ccc1N1CCOCC1,u,u,u,u,7.3µM*,-25%
COc1ccccc1/C=N/Nc1cc(C)nc2ccc(C)cc12,1%,i,i,i,-1%,27%
O=C(c1cnccn1)N1CCc2c([nH]c3ccccc23)C1c1cccc(Cl)c1 (stereo not drawn),-14%,23µM*,i,u,-24%,-17%
Cc1ccc(C)c(S(=O)(=O)N2CCCCC2CCNC(=O)C(=O)NCc2ccncc2)c1 (stereo not drawn),9%,2.3µM*,u,u,-3%,-16%
COc1ccc(/C=C2\N=C(c3ccccc3Cl)NC2=O)cc1,-23%,u,i,u,15µM*,x
COc1ccc(OC(C)C(=O)N(C)Cc2nc(-c3ccc(C)cc3)no2)cc1 (stereo not drawn),-17%,u,x,i,-18%,2%
COc1ccc(C2CC(=O)c3c([nH]c(C(=O)OC(C)C)c3C)C2)cc1OC (stereo not drawn),0%,2.6µM*,i,i,0%,-9%
SMILES,HT1080-NT tox,KB-V1 MDR tox,S2 tox,KB-3-1 cytotox,HT1080 IDH1KD tx,ATXN2 expr inh
CCOc1cccc(-c2cnc3cccnn23)c1,3%,i,i,i,-13%,81%
Cc1ccc(NC(=O)NCC2CC2(Cl)Cl)cc1 (stereo not drawn),15%,i,i,i,9%,52%
O=C(c1ccc(CS(=O)c2ccccc2Cl)o1)N1CCN(c2ccccc2)CC1 (stereo not drawn),u,u,i,1µM*,0.52µM*,u
COc1ccc(C2c3c(ncn(CCN4CCOCC4)c3=N)Oc3ccc4ccccc4c32)cc1OC (stereo not drawn),u,23µM*,x,u,16µM*!,u
S=C(NNc1ccnc2cc(Cl)ccc12)Nc1ccccc1Cl,u,u,u,23µM*,u,u
Cc1occc1C(=O)O/N=C(\N)c1ccccc1,u,u,i,i,u,u
COc1ccc(CNC(=O)c2sc(=O)n(Cc3ccc(C)cc3)c2C)cc1OC,4%,18µM*,i,i,-1%,-24%
CCOc1cc(NS(=O)(=O)c2ccc(Cl)cc2)c(OCC)cc1NC(=O)CC(C)C,u,11µM*,i,i,u,-4%
CN1C=CC2=C(C#N)C(N)C(C#N)(C#N)C(c3ccccc3)C2C1 (stereo not drawn),0%,15µM*,i,i,-4%,-5%
CC(C)=CCn1c2ccc(NC(=O)Nc3cccnc3)cc2c(=O)n1C,u,i,i,i,10%,3%
Cc1onc(-c2ccccc2)c1-c1nnc(CN2CCN(S(=O)(=O)c3ccccc3F)CC2)o1,-3%,3.3µM*,i,u,0%,-17%
COC(=O)c1nnn(-c2cccc(C)c2)c1N,x,i,i,i,x,15%
CCCC(=O)NC(=S)Nc1ccccc1N1CCOCC1,1%,u,i,i,7%,-2%
COc1cc2c(Oc3ccc(-c4cnc(Nc5ccc(F)cc5)n(C)c4=O)cc3F)ccnc2cc1OCCCN1CCOCC1,x,x,x,x,x,24µM*
